Source: PubChem BioAssay (NCATS)
Inconclusive results are not listed. Where a call stands in place of a potency, no number is given. Active and inactive are the calls of the source. Calls come from the whole dose curve; as a rule, active = well fitted inhibition curve with a large enough effect; inconclusive = small, poorly fitted or top-dose-only effect; inactive = flat fitted curve, though single readings scatter.

target: Calcium and integrin-binding protein 1 (Homo sapiens) (UniProt Q99828); assay: Primary qHTS for Identification of Calcium Integrin Binding Protein 1 (CIB1) Competitor (AID 1508620); details: CIB1-GST / FITC-alphaIIb peptide fluorescence polarization; series mostly up to 57.7 µM;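 note: GST tagged CIB1 binding a fluorescein labelled alphaIIb integrin peptide tracer; top concentration of the series differs between compounds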
How it was run: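 CIB1-GST (1 uM final) and compound incubated 15 min at room temperature before adding FITC-alphaIIb peptide tracer (100 nM final). Competition for binding read by fluorescence polarization (ex 480, em 540) after another 15 min at room temperature.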

Chain of Calcium and integrin-binding protein 1 (Homo sapiens) (Q99828 whole entry, looked up): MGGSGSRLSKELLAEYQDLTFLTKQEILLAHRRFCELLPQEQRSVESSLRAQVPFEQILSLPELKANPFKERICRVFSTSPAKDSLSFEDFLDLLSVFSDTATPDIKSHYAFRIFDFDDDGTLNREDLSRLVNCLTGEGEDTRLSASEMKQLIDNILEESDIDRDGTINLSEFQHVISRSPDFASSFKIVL

| SMILES | Potency |
| --- | --- |
| CO[C@@]12CC3[C@@H]([C@@H](O)[C@@H](OC(C)=O)C4[C@](C)(COC(C)=O)CCC[C@]34C)[C@@H](C)C1=CC(=O)O2 (some centres undefined) | inactive |
| O=C(O[C@H]1[C@@H]2C[C@@H]3OC[C@@](O)([C@H]2[C@H](O[C@@H]2O[C@H](CO)[C@@H](O)[C@H](O)[C@H]2O)O3)[C@@H]1O)c1ccccc1 | inactive |
| COc1ccc2c(c1)O[C@H](O[C@@H]1O[C@H](CO)[C@@H](O)[C@H](O)[C@H]1O)C(=O)N2 | inactive |
| CC(=O)N(O)CCCCCN1C(=O)CCC1=O | inactive |
| CC1NC(=O)C(Cc2c[nH]c3ccccc23)NC1=O (centres undefined) | inactive |
| CC(C)=CCC[C@](C)(O[C@@H]1O[C@H](CO[C@@H]2OC[C@@H](O)[C@H](O)[C@H]2O)[C@@H](O)[C@H](O)[C@H]1O)[C@H]1CC[C@]2(C)[C@@H]1[C@H](O)C[C@@H]1[C@@]3(C)CC[C@H](O[C@@H]4O[C@H](CO)[C@@H](O)[C@H](O)[C@H]4O[C@@H]4O[C@H](CO)[C@@H](O)[C@H](O)[C@H]4O)C(C)(C)[C@@H]3CC[C@]12C | inactive |
| CC(=O)c1c(C)cc(O)cc1O[C@@H]1O[C@H](CO)[C@@H](O)[C@H](O)[C@H]1O | inactive |
| CC1(CO)CC2C(O)C(=O)C3(CO)CC3(C)C2C1 (centres undefined) | inactive |
| C[C@@H]1O[C@@H](OC[C@H]2O[C@@H](OCC3CCC4CC3C4(C)C)[C@H](O)[C@@H](O)[C@@H]2O)[C@H](O)[C@H](O)[C@H]1O (some centres undefined) | inactive |
